Rows were chosen to be rich in hits. Some 3.5% of all compounds tested hit in one or more screens of this group.
ANO1 block: blocks the mouse calcium-activated chloride channel TMEM16A | Q8BHY3 | HEK293 TMEM16A/YFP iodide influx fluorescence, ionomycin | normalized B-score (activity score, 25-100; higher = stronger inhibition) at 10 µM | 310,000 compounds, 1.2% hits;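 active = ratio plate-corrected score three or more library SD toward inhibition, starting fluorescence score within five deviations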;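 also: score derived from kinetic fluorescence span divided by baseline fluorescence per well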
KCNK9 inh: inhibitors of human KCNK9 two-pore domain potassium channel | Q9NPC2 | HEK293 KCNK9, FluxOR thallium flux fluorescence; active compounds read low | B-score at 10 µM | 310,000 compounds, 1.2% hits | AID 488922;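 active = ratio B-score over 3 SD below the library mean, with starting fluorescence within 5 SD of its mean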;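 also: negative B-score means less thallium flux so channel inhibition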
Kir21 inh: inhibitors of mouse Kir2.1 inward-rectifier potassium channel | P35561 | HEK293-Kir2.1, FluxOR thallium flux fluorescence; active compounds read low | B-score at 10 µM | 310,000 compounds, 0.85% hits | AID 1672;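 active = fluorescence ratio B-score at or below minus 3 SD of library scores, with starting-brightness B-score within 2 SD, cut at about -4.2 in these data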;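 also: channel flux triggered by added potassium and thallium sulfate stimulus; B-score of peak minus minimum fluorescence over baseline after thallium stimulus; more negative B-score means stronger Kir2.1 block with less thallium influx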
KCNK3 block: human KCNK3 channel inhibition, primary screen; CHO-KCNK3 thallium flux, FluxOR fluorescence; active compounds read low; 340,000 compounds, 0.84% hits; B-score at 10 µM; O14649;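 active = B-score under library mean minus 4 SD, starting fluorescence ratio at most library mean plus 5 SD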;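 also: more negative B-score means stronger inhibition of thallium flux through KCNK3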
Target sequence (O14649 whole entry, looked up): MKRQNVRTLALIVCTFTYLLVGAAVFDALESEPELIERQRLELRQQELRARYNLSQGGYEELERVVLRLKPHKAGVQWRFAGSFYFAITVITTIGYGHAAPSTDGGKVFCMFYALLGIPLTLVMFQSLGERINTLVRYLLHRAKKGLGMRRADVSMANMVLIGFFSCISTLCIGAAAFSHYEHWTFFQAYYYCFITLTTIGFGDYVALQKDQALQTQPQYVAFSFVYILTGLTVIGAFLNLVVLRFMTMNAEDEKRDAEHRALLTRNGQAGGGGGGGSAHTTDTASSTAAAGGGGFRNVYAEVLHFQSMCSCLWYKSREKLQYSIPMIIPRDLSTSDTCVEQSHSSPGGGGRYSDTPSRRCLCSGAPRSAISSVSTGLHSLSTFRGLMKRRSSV
ANO1 activ: mouse TMEM16A channel activation, primary screen. Q8BHY3. HEK293 TMEM16A/YFP-H148Q/I152L, iodide quench fluorescence; active compounds read low. B-score at 10 µM. 340,000 compounds, 0.3% hits. AID 623877;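 active = fluorescence-ratio B-score plate-corrected deviation score at least 3 library SD below zero, with starting fluorescence score within 5 deviations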;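 also: channel opened by trigger with iodide after compound preincubation; score built on the fluorescence ratio of max minus min over baseline; more negative score means more quench and so TMEM16A activation or potentiation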
* = called active by the depositor; i = inactive; · = no result shown.

SMILES	ANO1 block	KCNK9 inh	Kir21 inh	KCNK3 block	ANO1 activ
Cc1cccc(CSc2nc3ccccc3c(=O)n2C)c1	·	·	·	-9.3*	i
COc1ccc(S(=O)(=O)Nc2ccccn2)c(C)c1C	i	i	0.3	i	i
CN(CC(=O)NCCc1ccc(F)cc1)Cc1ccc(Br)cc1	i	i	-6.56*	i	i
CC(=NCCc1c(C)[nH]c2ccc(OCc3ccccc3)cc12)C1=C(O)CC(c2ccccc2)CC1=O (configuration not stated)	i	i	0.05	i	i
O=C(NCc1cccnc1)Nc1ccccc1C(F)(F)F	i	i	0.88	i	i
COc1ccc(C(=O)C2CCCN(Cc3ccc4nonc4c3)C2)cc1F (configuration not stated)	25*	i	-2.18	i	i
c1ccc(-c2ccccc2OCCCCN2CCCCCC2)cc1	i	i	-6.59*	i	i
CC(C)NC(=O)N(Cc1ccccc1)Cc1cccs1	i	i	-0.45	i	i
O=S(=O)(NCC(c1ccco1)N1CCCCC1)c1ccccc1C(F)(F)F (configuration not stated)	·	·	·	i	i
Nc1nsc2ccccc12	i	i	-5.12*	i	i
CCOC(=O)c1c(CN(C)C)n(-c2ccc(C)cc2)c2cc(Br)c(O)cc12	i	i	-0.28	i	i
CCCCn1c(SCC(=O)NC(C)(C)C)nnc1-c1ccco1	25*	i	0.96	i	i
O=C(NCCO)C(=O)Nc1cc2c3c(c1)CCC(=O)N3CCC2	i	i	0.02	i	i
O=C(COC(=O)CC(c1ccccc1)c1ccccc1)Nc1ccc(F)c(F)c1	100*	i	-1.1	·	·
CCc1nnc(NC(=O)c2cc(Cl)ccn2)s1	i	i	0.18	i	i
Cn1c(-c2ccccc2)cnc1SCC(=O)N1CCCc2ccccc21	i	i	-7.46*	i	i
CCCC/C(O)=C1\C(=O)CCCC1=NCCc1c(C)[nH]c2ccccc12	i	i	-4.44*	i	i
CCC1(c2ccc(F)cc2)NC(=O)N(CC(=O)NCC(=O)Nc2cccc(C)c2C)C1=O (configuration not stated)	25*	i	-1.11	i	i
CCCCNCCOc1ccccc1-c1ccccc1	i	i	-4.4*	i	i
O=[N+]([O-])c1cc(S(=O)(=O)Nc2ccccc2)ccc1NCc1ccccc1	i	-6.57*	1.48	i	i
COc1ccc(CCC(=O)N2CCN(C(=O)c3ccccc3)CC2)cc1	i	i	0.89	i	i
CCc1cccc(CC)c1N(COC)C(=O)Cn1c(C(C)O)nc2ccccc21 (configuration not stated)	i	i	-0.23	i	i
CN(CCCS(=O)(=O)[O-])c1ccc(/C=C/c2ccc3ccccc3[n+]2C)cc1	i	i	-0.65	i	i
C[C@H](CO)N1C[C@H](C)[C@@H](CN(C)C(=O)NC2CCCCC2)Oc2ccc(NC(=O)Nc3ccc(C(F)(F)F)cc3)cc2C1=O	·	·	·	i	-5.02*
CCOC(=O)C1=C(COC(=O)c2ccc([N+](=O)[O-])o2)NC(=O)NC1C (configuration not stated)	·	·	·	i	i
SMILES	ANO1 block	KCNK9 inh	Kir21 inh	KCNK3 block	ANO1 activ
CC(C)(C)NC(=O)NC(=O)CSc1ccc(S(=O)(=O)N2CCCCC2)cn1	·	·	·	i	i
COc1ccccc1C1(CCNS(=O)(=O)c2ccc(C)cc2)CCOC(C(C)C)C1 (configuration not stated)	i	i	-0.11	i	i
O=C(CN1CCN(S(=O)(=O)c2ccc(C(F)(F)F)cc2)CC1)N1CCNC1=O	·	·	·	i	i
CS(=O)(=O)N1CCN(c2ccccc2NC(=O)Cc2ccc(Cl)cc2)CC1	i	i	0.91	i	-24.8*
CCOc1ccc(/C=C2\SC(=S)N(CCC(=O)Nc3ccccc3C(=O)O)C2=O)cc1	i	i	0.84	i	i
C=CCNC(=O)CN1c2cccc3cccc(c23)S1(=O)=O	i	i	-1.35	i	-6.62*

Source: PubChem BioAssay (Johns Hopkins Ion Channel Center)
